mHTT-CaM PPI inh: mutant huntingtin-calmodulin interaction inhibitors – biochemical, AlphaScreen, primary screen; AlphaScreen His-mHTT/GST-CaM binding, luminescence; inhibition, % at 15 µM; 3.6% of 190,000 active; AID 1671202, 2021
Pf apPOL block: Pf-apPOL inhibitors, biochemical, fluorescence; Recombinant Pf-apPOL, molecular beacon fluorescence, 1.5 h; inhibition, % at 10 µM; 0.25% of 210,000 active; AID 1794808, 2022
Numbers stand for hits. An excerpt weighted towards active compounds, which were near 3.6% of everything screened. No stated cut-off is given here; in the data, active means inhibition above about 50%; inactive means the rest.

For C=CCCCC(=O)Nc1ccccc1Br the results were mHTT-CaM PPI inh inactive and Pf apPOL block 67.2.
O=S1(=O)CCO[C@H]2CCCC[C@@H]2N1Cc1cccc(F)c1 was read as mHTT-CaM PPI inh inactive and Pf apPOL block inactive.
O=C(NC1CC1)c1ccc(-c2cccnc2)nc1 was read as mHTT-CaM PPI inh inactive and Pf apPOL block inactive.
Screening COCC(=O)Nc1cc(OC)c(NC(=O)c2ccccc2)cc1OC returned mHTT-CaM PPI inh inactive and Pf apPOL block inactive.
`Cc1cc(C)nc(SCC(=O)NCC(C)NC(=O)CSc2nc(C)cc(C)n2)n1` (stereo not given) gave mHTT-CaM PPI inh inactive and Pf apPOL block inactive.
`CCOC(=O)Oc1ccc2c(=O)c(Oc3ccccc3Cl)coc2c1` gave mHTT-CaM PPI inh inactive and Pf apPOL block inactive.
`CC(C)n1c(=O)c(N2CCN(C(=O)c3cc(-c4ccccc4)n[nH]3)CC2)nc2ccncc21` gave mHTT-CaM PPI inh 50 and Pf apPOL block inactive.
Screening c1ccc(C(Sc2nc3ccccc3o2)c2ccccc2)cc1 returned mHTT-CaM PPI inh inactive.
For CC(=O)Nc1ccc(NC(=O)c2cn3c(n2)CCCC3)cc1 the results were mHTT-CaM PPI inh inactive and Pf apPOL block inactive.
Screening Cc1cccc2sc(NC(=O)c3coc(NC(=O)c4cccs4)n3)nc12 returned mHTT-CaM PPI inh 99 and Pf apPOL block inactive.
Cc1ccc(N2NC(=O)/C(=C\c3ccc(Cl)c([N+](=O)[O-])c3)C2=O)cc1C was read as mHTT-CaM PPI inh 96 and Pf apPOL block inactive.
For Cc1ccc(CNC(=O)N2CCC(n3c(-c4ccoc4)nc4cccnc43)C2)cc1 (stereo not given) the results were mHTT-CaM PPI inh 64 and Pf apPOL block inactive.
Screening COc1ccc(C(CC(=O)N2CCCC2)c2c(O)cc(OC)cc2OC)cc1 (stereo not given) returned mHTT-CaM PPI inh inactive and Pf apPOL block inactive.
`Cc1ccc(Cl)cc1NC1=CC(=NS(=O)(=O)c2cccs2)c2ccccc2C1=O` gave mHTT-CaM PPI inh 79 and Pf apPOL block inactive.
CCSc1nnc2n(-c3ccccc3OC)c(=O)c3c4c(sc3n12)CCC4 was read as mHTT-CaM PPI inh inactive and Pf apPOL block inactive.
`Cc1ccccc1N(CC(=O)NCc1ccco1)S(C)(=O)=O` gave mHTT-CaM PPI inh inactive and Pf apPOL block 64.7.
Screening COc1ccc(NC(=O)N2CCC3(CC2)NC(=O)c2ccccc2N3C)c(C)c1 returned mHTT-CaM PPI inh inactive and Pf apPOL block inactive.
CCOC(=O)c1sc(NC(=O)CN(C)S(C)(=O)=O)c(C#N)c1C was read as mHTT-CaM PPI inh inactive and Pf apPOL block inactive.
Screening O=C(c1ccc(F)cc1)N1CCC(CCNS(=O)(=O)c2cccc3nsnc23)CC1 returned mHTT-CaM PPI inh inactive and Pf apPOL block inactive.
`O=C(Cc1ccccc1F)N1CCc2[nH]cnc2C1c1ccccc1` (stereo not given) gave mHTT-CaM PPI inh inactive and Pf apPOL block inactive.
`COc1cccc(/C=C2\CCC3=C2OC(N)=C(C#N)C3c2cccc(OC)c2)c1` (stereo not given) gave mHTT-CaM PPI inh 78.0 and Pf apPOL block inactive.
For O=c1ccc(-c2noc(-c3nccc4ccccc34)n2)c[nH]1 the results were mHTT-CaM PPI inh inactive and Pf apPOL block inactive.
Screening O=[N+]([O-])c1ccc(OCCOc2cccc3cccnc23)cc1 returned mHTT-CaM PPI inh inactive and Pf apPOL block inactive.
`CC1=CC(C)(C)Nc2cc(CN(C)C)c(O)cc21` gave mHTT-CaM PPI inh 98 and Pf apPOL block inactive.
O=C(Cc1ccccc1F)N1CCC(CCOCc2cccc(F)c2)CC1 was read as mHTT-CaM PPI inh inactive and Pf apPOL block inactive.
Screening CC(C)C(=O)N1CCCN(C2CCN(Cc3ccccc3)C2=O)CC1 (stereo not given) returned mHTT-CaM PPI inh inactive and Pf apPOL block inactive.
COc1cccc(-c2noc(C3CCCN3C(=O)NCc3ccccc3)n2)c1 (stereo not given) was read as mHTT-CaM PPI inh inactive and Pf apPOL block inactive.
Screening O=C(NCCCN1CCN(c2cccc(Cl)c2)CC1)C1CCN(c2ccncc2)CC1 returned mHTT-CaM PPI inh 95 and Pf apPOL block inactive.
For O=C(CSc1nccn1-c1ccccc1)Nc1cc(C(F)(F)F)ccc1Cl the results were mHTT-CaM PPI inh inactive and Pf apPOL block inactive.
Cc1cccc(N2CCN(C(=O)c3ccc(SCc4cccnc4)c([N+](=O)[O-])c3)CC2C)c1 (stereo not given) was read as mHTT-CaM PPI inh 98 and Pf apPOL block inactive.
O=C(NCc1ccccc1)/C(=C\c1cccc([N+](=O)[O-])c1)NC(=O)c1ccc(Br)o1 was read as mHTT-CaM PPI inh inactive and Pf apPOL block inactive.
For Cc1cc(C)c(S(=O)(=O)N=C2C=C(Br)C(=O)c3ccccc32)cc1C the results were mHTT-CaM PPI inh inactive and Pf apPOL block inactive.
Screening CN(CCOC(=O)Nc1ccc(OC(F)(F)F)cc1)c1cc(C(F)(F)F)nc2ccccc12 returned Pf apPOL block inactive.
